Measured values from PubChem BioAssay (Tox21).
Where “and” joins values, the source holds several entries; their conditions need not be identical. Equal values may be shown once. Inconclusive results are not listed. Calls of active or inactive are those of the source. The call rests on the fitted dose curve; in most records, active means well fitted inhibition curve with a large enough effect in the signal ratio in the repeat runs; inconclusive means weak or mixed curves, or effect the other way; inactive means flat fitted curve, though single readings scatter; the % refers to the signal ratio.
On the % scale 0 is the no-effect control and ±100 the full control effect; potency means the concentration at half of the fitted maximal effect.

Experiment: qHTS assay for small molecule disruptors of the mitochondrial membrane potential (AID 720635)
Settings: HepG2 mitochondrial membrane potential, Mito-MPS dye ratio; series mostly up to 83.2 µM; ratio activity, negative = MMP loss: at the top concentration
Excerpt: U.S. Tox21 Program National Center for Advancing Translational Sciences [NCATS] NIH Chemical Genomics Center [NCGC] U.S. Environmental Protection Agency [EPA] National Institutes of Environmental Health Sciences [NIEHS] National Toxicology Program [NTP] U.S. Food and Drug Administration [FDA] Tox21 Assay Overview: Mitochondrial membrane potential (MMP), one of the parameters for mitochondrial function, is generated by mitochondrial electron transport chain that creates an electrochemical gradient by a series of redox reactions. This gradient drives the synthesis of ATP, a crucial molecule for various cellular processes. Measuring MMP in living cells is commonly used to assess the effect of chemicals on mitochondrial function. […] The dye accumulates in the mitochondria of healthy cells as aggregates, with red fluorescence. The mitochondrial potential collapses and the dye can no longer accumulate in the mitochondria and remains in the cytoplasm in monomers, with green fluorescence.
Tox21 Assay Protocol Summary: 2,000 HepG2 cells in 5 uL/well were dispensed into black, clear-bottom 1536-well plates using a Multidrop Combi (Thermo Scientific) dispenser. The assay plates were incubated overnight at 37C to allow cells to attach to the wells, followed by the transfer of 23 nL compound or DMSO vehicle by a pin tool (Kalypsys). The plates were incubated for 1 hr at 37C and 5% CO2, followed by the addition of 5 uL of 2X Mito-MPS dye (BD Biosciences) into each well using Flying Reagent Dispenser (Aurora Discovery) and then following 30 min incubation at 37C. Fluorescence intensity (490nm excitation and 535nm emission for monomers; and 540nm excitation and 590nm emissions for aggregates) was measured using an Envision plate reader.
For `CCn1cc[n+](C)c1`, the Potency was “inactive”. In the case of `COc1cc(CC(C)N)cc2c1OCO2` (stereo not given), the “ratio activity, negative = MMP loss” value is reported as 17.6% [at 95.3 µM] (inactive). With `CC(C)=CCOc1c2occc2cc2ccc(=O)oc12` the “ratio activity, negative = MMP loss” value was 13.6% (inactive). In the case of `Clc1cc(Cl)c(Cl)c(Cl)c1`, the “ratio activity, negative = MMP loss” value is reported as 14.6% (inactive). In the case of `Clc1cccc(SC2CCNCC2)n1`, the “ratio activity, negative = MMP loss” value is reported as -9.17% (inactive). In the case of `NCC(CC(=O)O)c1ccc(Cl)cc1` (stereo not given), the “ratio activity, negative = MMP loss” value is reported as 12.5% (inactive). In the case of `Nc1nc(=S)[nH][nH]1`, the “ratio activity, negative = MMP loss” value is reported as 23.1% (inactive). For `CCOP(=S)(Oc1ccc([N+](=O)[O-])cc1)c1ccccc1` (stereo not given), the Potency was 21.7 µM (active). With `O=C(C(Cl)(Cl)Cl)C(Cl)(Cl)Cl` the “ratio activity, negative = MMP loss” value was 14.4% [at 95.3 µM] (inactive). With `BrCC(Br)C1CCC(Br)C(Br)C1` (stereo not given) the Potency was 27.2 µM (active). For `CCCCCCCCCCOC(=O)c1ccccc1C(=O)OCCCCCCCCCC`, the “ratio activity, negative = MMP loss” value was 18.3% (inactive). For `ClC=C(Cl)Cl`, the “ratio activity, negative = MMP loss” value was -1.75% (inactive). With `CN1C(=O)NC(=O)C(C)(C2=CCCCC2)C1=O` (stereo not given) the Potency was “inactive”. For `O=S(=O)(Cl)c1ccccc1`, the “ratio activity, negative = MMP loss” value was -13.4% [at 95.3 µM] (inactive). With `Cc1c(F)c(F)c(COC(=O)C2C(/C=C(\Cl)C(F)(F)F)C2(C)C)c(F)c1F` (stereo not given) the Potency was 30.6 µM (active). In the case of `CC(=O)NC1CCSC1=O` (stereo not given), the Potency is reported as “inactive”. With `O=C(CBr)c1ccccc1` the “ratio activity, negative = MMP loss” value was -6.33% [at 95.3 µM] (inactive). For `COC(C)(C)CCC[C@H](C)C/C=C/C(C)=C/C(=O)OC(C)C`, the Potency was 30.6 µM (active). In the case of `C(=NC1CCCCC1)=NC1CCCCC1`, the Potency is reported as 138 nM (active) and 217 nM (active). With `CN(C)c1ccc(N(C)C)cc1` the “ratio activity, negative = MMP loss” value was -18.6% (inactive). With `CO[C@@H]1[C@H](OC(=O)NC(=O)CCl)CC[C@]2(CO2)[C@H]1[C@@]1(C)O[C@@H]1CC=C(C)C` the “ratio activity, negative = MMP loss” value was 6.74% [at 39.1 µM] (inactive). In the case of `O=[N+]([O-])C(Br)(CO)CO`, the Potency is reported as “inactive”. For `c1ccc(C2CC2)c(OCC2=NCCN2)c1`, the “ratio activity, negative = MMP loss” value was -6.81% (inactive). In the case of `CC(C)(OO)c1ccccc1`, the “ratio activity, negative = MMP loss” value is reported as 28.8% (inactive). In the case of `COP(=S)(Oc1cc(Cl)c(Br)cc1Cl)c1ccccc1` (stereo not given), the Potency is reported as 48.6 µM (active). For `[CH3][Sn]([CH3])([Cl])[Cl]`, the Potency was “inactive”. For `CCCCNP(N)(N)=S`, the “ratio activity, negative = MMP loss” value was -18.9% (inactive). In the case of `c1ccoc1`, the “ratio activity, negative = MMP loss” value is reported as -11.4% (inactive). For `NC(=O)C(Cl)(Cl)Cl`, the “ratio activity, negative = MMP loss” value was 10.9% [at 95.3 µM] (inactive). In the case of `O=C1CN=C(c2ccccc2)c2cc(Cl)ccc2N1CC1CC1`, the Potency is reported as 51 µM (active). With `CCCN(CC1CC1)c1c([N+](=O)[O-])cc(C(F)(F)F)cc1[N+](=O)[O-]` the Potency was 30.6 µM (active). With `Brc1ccccc1` the “ratio activity, negative = MMP loss” value was -7.18% (inactive). In the case of `Nc1ccc([N+](=O)[O-])cc1[N+](=O)[O-]`, the Potency is reported as 29.9 µM (active). With `O=C(Nc1ccccc1)Nc1ccnc(Cl)c1` the Potency was 0.386 µM (active). In the case of `CCBr`, the “ratio activity, negative = MMP loss” value is reported as 12.6% [at 95.3 µM] (inactive). With `CCOP(=S)(OCC)Oc1nc(Cl)c(Cl)cc1Cl` the Potency was 13.7 µM (active) and 30.6 µM (active). For `[O-][Cl+]O`, the “ratio activity, negative = MMP loss” value was 1.67% (inactive). For `CC(=O)c1cc2c(cc1C)C(C)(C)C(C)CC2(C)C` (stereo not given), the Potency was 54.5 µM (active). For `O=NN1CCNCC1`, the “ratio activity, negative = MMP loss” value was 22.2% [at 95.3 µM] (inactive). In the case of `O=C(Nc1ccccc1)Nc1cnns1`, the Potency is reported as 3.06 µM (active).
